Test results taken from PubChem BioAssay (NCATS).
Results filed as inconclusive are left out. The source made the active and inactive calls. The call rests on the fitted dose curve; in most records, active means well fitted curve in the direction sought with a large enough effect; inconclusive means small, poorly fitted or top-dose-only effect, or another doubt; inactive means no such curve, though single readings can be large; an effect the other way counts as inactive or inconclusive.

What was measured:
[1] = target: Luciferin 4-monooxygenase (Photinus pyralis) (UniProt P08659); assay: Biochemical firefly luciferase enzyme assay for NPC (AID 624030);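 further: purified P. pyralis luciferase at 10 nM with luciferin and ATP substrate; 0% = DMSO and -100% = full luciferase inhibition by PTC124 control; nearly all actives have a fitted effect of over 70% in size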
Procedure, shortened: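 Purified P. pyralis luciferase at 10 nM in 50 mM Tris Acetate (final), luminescence read within 5 minutes of enzyme addition to compounds. Activity normalised to PTC124 versus DMSO; concentration-response curves classed by r2, magnitude and activity.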

[2] = qHTS profiling for inhibitors of Plasmodium falciparum proliferation (AID 504749); further: potency means the concentration at half of the fitted maximal effect;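 on activity, negative = inhibition: 0% = DMSO vehicle and full inhibition = artemisinin control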; on all read-outs here: nearly all actives have a fitted effect of over 60% in size; conditions: P. falciparum in erythrocytes, SYBR Green DNA, 72 h; for activity, negative = inhibition: at 28.7 µM (top of the series)
Procedure, shortened: (§1)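 Readout was DNA-dye fluorescence from lysed cultures, ex 485/em 535 nm. Parasitized red cells had grown 72 h with compound; data scaled between 0.29 uM artemisinin and DMSO wells and corrected using vehicle-only plates.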

[3] = system: C2A; assay: as above; conditions: P. falciparum in erythrocytes, SYBR Green DNA, 72 h; series mostly up to 28.7 µM
Procedure, shortened: as §1

[4] = system: CP192; assay: as above; conditions: P. falciparum in erythrocytes, SYBR Green DNA, 72 h; series mostly up to 28.7 µM
Procedure, shortened: as §1

[5] = system: CP201; assay: as above; conditions: P. falciparum in erythrocytes, SYBR Green DNA, 72 h; series mostly up to 28.7 µM
Procedure, shortened: as §1

[6] = system: CP215; assay: as above; conditions: P. falciparum in erythrocytes, SYBR Green DNA, 72 h; series mostly up to 28.7 µM
Procedure, shortened: as §1

[7] = system: CP268; assay: as above; conditions: P. falciparum in erythrocytes, SYBR Green DNA, 72 h; series mostly up to 28.7 µM
Procedure, shortened: as §1

[8] = system: CP269; assay: as above; conditions: P. falciparum in erythrocytes, SYBR Green DNA, 72 h; series mostly up to 28.7 µM
Procedure, shortened: as §1

[9] = system: CP286; assay: as above; conditions: P. falciparum in erythrocytes, SYBR Green DNA, 72 h; series mostly up to 28.7 µM
Procedure, shortened: as §1

[10] = system: CP315; assay: as above; conditions: P. falciparum in erythrocytes, SYBR Green DNA, 72 h; series mostly up to 28.7 µM
Procedure, shortened: as §1

[11] = system: ECU; assay: as above; conditions: P. falciparum in erythrocytes, SYBR Green DNA, 72 h; series mostly up to 28.7 µM
Procedure, shortened: as §1

[12] = system: FAB9; assay: as above; conditions: P. falciparum in erythrocytes, SYBR Green DNA, 72 h; series mostly up to 28.7 µM
Procedure, shortened: as §1

[13] = system: JCK; assay: as above; conditions: P. falciparum in erythrocytes, SYBR Green DNA, 72 h; series mostly up to 28.7 µM
Procedure, shortened: as §1

[14] = target: ATP-dependent 6-phosphofructokinase (Trypanosoma brucei brucei) (UniProt O15648); assay: qHTS Assay to Find Inhibitors of T. brucei phosphofructokinase: hit validation (AID 492961);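 further: luminescence reports ADP formed as PFK phosphorylates fructose-6-phosphate with ATP; on the % scale 0 is the no-effect control and ±100 the full control effect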
Procedure, shortened: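 Compounds titrated; %activity normalized to 0x and 1x enzyme controls, curve-fitted. Readout: ADP-Glo luminescence after 45 min room-temperature reaction of 1.25 nM PFK, 0.1 mM ATP, 0.5 mM F6P, pH 8.0.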

[15] = system: ATS189; assay: qHTS profiling for inhibitors of Plasmodium falciparum proliferation (AID 504749); further: nearly all actives have a fitted effect of over 60% in size; further: potency means the concentration at half of the fitted maximal effect;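 on activity, negative = inhibition: 0% = DMSO vehicle and full inhibition = artemisinin control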; conditions: P. falciparum in erythrocytes, SYBR Green DNA, 72 h; series mostly up to 28.7 µM
Procedure, shortened: as §1

[16] = system: CP305; assay: as above; conditions: P. falciparum in erythrocytes, SYBR Green DNA, 72 h; series mostly up to 28.7 µM
Procedure, shortened: as §1

[17] = system: CP325; assay: as above; conditions: P. falciparum in erythrocytes, SYBR Green DNA, 72 h; series mostly up to 28.7 µM
Procedure, shortened: as §1

[18] = system: CP329; assay: as above; conditions: P. falciparum in erythrocytes, SYBR Green DNA, 72 h; series mostly up to 28.7 µM
Procedure, shortened: as §1

[19] = system: PC49; assay: as above; conditions: P. falciparum in erythrocytes, SYBR Green DNA, 72 h; series mostly up to 28.7 µM
Procedure, shortened: as §1

Chain of Luciferin 4-monooxygenase (Photinus pyralis) (P08659 whole entry, looked up): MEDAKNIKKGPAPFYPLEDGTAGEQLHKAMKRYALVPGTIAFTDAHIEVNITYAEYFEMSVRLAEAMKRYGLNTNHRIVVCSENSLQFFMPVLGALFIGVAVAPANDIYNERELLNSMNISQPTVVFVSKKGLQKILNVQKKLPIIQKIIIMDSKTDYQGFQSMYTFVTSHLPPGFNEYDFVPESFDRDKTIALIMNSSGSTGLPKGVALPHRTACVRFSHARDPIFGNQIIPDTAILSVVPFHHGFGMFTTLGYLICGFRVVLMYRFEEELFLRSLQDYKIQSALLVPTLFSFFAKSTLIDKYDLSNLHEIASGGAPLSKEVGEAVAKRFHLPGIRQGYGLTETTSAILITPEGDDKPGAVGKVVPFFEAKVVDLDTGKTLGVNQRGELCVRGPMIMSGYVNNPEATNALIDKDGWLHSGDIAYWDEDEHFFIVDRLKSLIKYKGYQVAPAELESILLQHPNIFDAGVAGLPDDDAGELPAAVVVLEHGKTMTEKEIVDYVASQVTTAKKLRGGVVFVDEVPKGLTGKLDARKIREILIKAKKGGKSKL
Chain of ATP-dependent 6-phosphofructokinase (Trypanosoma brucei brucei) (O15648 whole entry, looked up): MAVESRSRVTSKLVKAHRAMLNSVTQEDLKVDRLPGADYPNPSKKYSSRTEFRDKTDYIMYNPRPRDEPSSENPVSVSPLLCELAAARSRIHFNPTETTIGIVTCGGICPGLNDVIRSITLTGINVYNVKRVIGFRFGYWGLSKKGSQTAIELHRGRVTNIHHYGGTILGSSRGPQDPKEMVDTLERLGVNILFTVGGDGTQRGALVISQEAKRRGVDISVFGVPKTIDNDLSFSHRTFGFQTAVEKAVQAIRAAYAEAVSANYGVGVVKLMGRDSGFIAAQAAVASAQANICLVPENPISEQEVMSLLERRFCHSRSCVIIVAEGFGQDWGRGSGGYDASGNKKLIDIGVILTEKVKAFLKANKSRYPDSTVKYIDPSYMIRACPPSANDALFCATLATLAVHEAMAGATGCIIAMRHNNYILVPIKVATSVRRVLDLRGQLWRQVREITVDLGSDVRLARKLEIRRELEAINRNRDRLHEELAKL

CCC(=O)OC1(c2ccccc2)CCN(C)CC1C (configuration not stated)
inactive: Potency [1] | activity, negative = inhibition ([2]; parasite line A) -1.38% | activity, negative = inhibition ([2]; parasite line B) 2.19% | Potency [3] | Potency [4] | Potency [5] | Potency [6] | Potency [7] | Potency [8] | Potency [10] | Potency [11] | Potency [12] | Potency [13]
active: Potency [9] 12600 nM

C#C[C@]1(O)CC[C@H]2[C@@H]3CCC4=CC(=O)CCC4(C)[C@H]3CCC21C (some centres not stated)
inactive: outcome [14] | Potency [1] | activity, negative = inhibition ([2]; parasite line A) -6.98% | activity, negative = inhibition ([2]; parasite line B) 2.88% | Potency [15] | Potency [3] | Potency [4] | Potency [5] | Potency [6] | Potency [7] | Potency [8] | Potency [9] | Potency [16] | Potency [10] | Potency [17] | Potency [18] | Potency [11] | Potency [12] | Potency [13] | Potency [19]

CC(C)CCC(=O)OC1CCC2C3CCC4=CC(=O)CC[C@]4(C)C3CC[C@]12C (some centres not stated)
inactive: Potency [1] | Potency [4] | Potency [5] | Potency [6] | Potency [7] | Potency [8] | Potency [16] | Potency [10] | Potency [17] | Potency [18] | Potency [12] | Potency [13] | Potency [19]
active: Potency ([2]; parasite line A) 10000 nM | Potency [15] 8910 nM | Potency [9] 4470 nM | Potency [11] 10000 nM

CC(Cc1ccccc1)N(C)C (configuration not stated)
inactive: outcome [14] | Potency [1] | activity, negative = inhibition ([2]; parasite line A) 9.11% | activity, negative = inhibition ([2]; parasite line B) 11.3% | Potency [15] | Potency [3] | Potency [4] | Potency [5] | Potency [6] | Potency [8] | Potency [9] | Potency [16] | Potency [10] | Potency [17] | Potency [18] | Potency [11] | Potency [12] | Potency [13] | Potency [19]

C[C@]12CC[C@H]3[C@@H](CC[C@@]45O[C@@H]4C(=O)C(C#N)C[C@]35C)[C@@H]1CC[C@@H]2O (some centres not stated)
inactive: outcome [14] | Potency [1] | Potency [4] | Potency [5] | Potency [6] | Potency [7] | Potency [8] | Potency [9] | Potency [16] | Potency [10] | Potency [17] | Potency [18] | Potency [12] | Potency [13] | Potency [19]

CC1CC[C@@]2(NC1)OC1CC3C4CC[C@@H]5CC(O)CC[C@@]5(C)C4CC[C@]3(C)C1C2C (some centres not stated)
active: Potency [11] 12600 nM
inactive: outcome [14] | Potency [1] | Potency [15] | Potency [3] | Potency [4] | Potency [5] | Potency [6] | Potency [7] | Potency [8] | Potency [9] | Potency [16] | Potency [10] | Potency [17] | Potency [18] | Potency [12] | Potency [13] | Potency [19]

CCC/C=C/C=C/C(=O)OC1/C(=C/C(=O)OC)CC2CC(C(C)O)OC(=O)CC(O)CC3CC(OC(C)=O)C(C)(C)C(O)(CC4C/C(=C/C(=O)OC)CC(/C=C\C(C)(C)C1(O)O2)O4)O3 (configuration not stated)
inactive: outcome [14] | Potency [1]
active: Potency ([2]; parasite line A) 1580 nM | Potency ([2]; parasite line B) 1780 nM | Potency [15] 891 nM | Potency [3] 1260 nM | Potency [6] 1690 nM | Potency [7] 1350 nM | Potency [8] 1510 nM | Potency [9] 2240 nM | Potency [16] 1900 nM | Potency [18] 1900 nM | Potency [11] 1260 nM | Potency [12] 2240 nM | Potency [13] 3160 nM | Potency [19] 1260 nM

COC(=O)C1C(OC(=O)c2ccccc2)CC2CCC1N2C (configuration not stated)
inactive: Potency [1] | activity, negative = inhibition ([2]; parasite line A) 9.75% | activity, negative = inhibition ([2]; parasite line B) -3.4% | Potency [15] | Potency [3] | Potency [4] | Potency [5] | Potency [6] | Potency [7] | Potency [8] | Potency [9] | Potency [16] | Potency [10] | Potency [17] | Potency [18] | Potency [11] | Potency [12] | Potency [13] | Potency [19]

C=C1CC2C(CC[C@]3(C)C(=O)CCC23)[C@]2(C)C=CC(=O)C=C12 (some centres not stated)
inactive: outcome [14] | Potency [1] | activity, negative = inhibition ([2]; parasite line B) 0.0393% | Potency [15] | Potency [3] | Potency [4] | Potency [5] | Potency [6] | Potency [7] | Potency [8] | Potency [9] | Potency [16] | Potency [10] | Potency [17] | Potency [18] | Potency [11] | Potency [12] | Potency [13] | Potency [19]

CCN(CC)C(=O)N[C@@H]1C=C2c3cccc4[nH]cc(c34)C[C@H]2N(C)C1
inactive: outcome [14] | Potency [1] | activity, negative = inhibition ([2]; parasite line A) -22.6% | Potency [4] | Potency [5] | Potency [6] | Potency [10] | Potency [17] | Potency [12] | Potency [19]
